Experimental findings from PubChem BioAssay (NCATS) are described below.

Results filed as inconclusive are left out. Activity calls are given as the source filed them. Unless noted, calls follow the shape of the full dose curve. Some results are limits rather than exact numbers.

For assay [1], the target named is Lysosomal acid glucosylceramidase (Homo sapiens) (UniProt P04062). The assay can be described thus: Glucocerebrosidase-p2 (AID 348; in the data active = potency below about 10 µM; also: potency is read from the fitted curve at half-maximal effect). The conditions noted are these: purified GBA, blue fluorogenic substrate, 40 min. The essentials:
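Compounds titrated from 0.6 nM upwards against 0.2 nM enzyme in pH 5.9 citric acid/KH2PO4, taurocholate, tween-20; blue fluorogenic substrate 80 uM, 40 min room temperature, stopped and read Ex 365/Em 440 for AC50.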

A short description of assay [2]: AP1 Signaling Pathway (AID 357; active = well fitted curve in either direction with a large enough effect, not every such curve was filed as active;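 also: ME-180 reporter cells stimulated with EGF at its EC50 level; % is scaled to controls: 0 for no effect and ±100 for the full control effect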). The conditions noted are these: ME-180 AP-1-bla reporter, EGF-induced, beta-lactamase ratio, 5 h; at 7.69 µM (top of the series) unless noted. The essentials: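 Modulation of EGF-driven AP-1 transcription was assessed with a beta-lactamase reporter in ME-180 cells. Compound and EC50 EGF were co-incubated 5 hours at 37 °C before 2.5-hour CCF4 loading at room temperature and dual-emission reading.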

Assay [3] addresses Cytochrome P450 1A2 (Homo sapiens) (UniProt P05177). The assay can be described thus: p450-cyp1a2 (AID 410). Also: potency is read from the fitted curve at half-maximal effect. The conditions noted are these: recombinant CYP1A2, luciferin-ME demethylation, luminescence; series mostly up to 57 µM. The essentials: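 Luminescent readout of luciferin formed from Luciferin-ME by human CYP1A2; data normalized against complete inhibition by 57 uM furafylline. Enzyme 20nM, substrate 100uM at Km, 100mM KPO4 buffer, 60 min reaction at room temperature.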

The nature of assay [4]: Stat Signaling Pathway (AID 446; active = well fitted curve in either direction with a large enough effect, not every such curve was filed as active;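 also: ME-180 cervical cancer cells given 40 pM IL-6 alongside compound; SIE-controlled beta-lactamase reporter measured as 460/530 nm FRET emission ratio; % is scaled to controls: 0 for no effect and ±100 for the full control effect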). The following applies: ME-180 (cervical carcinoma) SIE beta-lactamase reporter, IL-6 stimulated, 5 h; at 7.69 µM (top of the series) unless noted. The essentials:
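ME-180 cells carrying a SIE-driven beta-lactamase reporter are stimulated with 40 pM IL-6 for 5 h at 37C in the presence of compound. The 460/530 nm FRET substrate ratio is read after 2.5 h at RT. Data are normalised to 300 pM IL-6 and to 125 nM JAK inhibitor controls.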

Assay [5] concerns the target Glucocorticoid receptor (Homo sapiens) (UniProt P04150). Description: GR-GFP Redistribution (AID 450;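 active = compounds whose dose series gives a full or clear partial fitted curve of increased nuclear translocation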; also: potency is read from the fitted curve at half-maximal effect). The conditions noted are these: U2OS GR-GFP nuclear translocation, laser cytometry, 2 h.
Assay [6] has the same target. Description: GR-EFC Redistribution (AID 451). Also: potency is read from the fitted curve at half-maximal effect. The following applies: CHO-K1 GR-EFC translocation, beta-gal luminescence, 2 h. The essentials: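 CHO-K1 cells stably expressing nuclear-localized β-gal enzyme acceptor and GR fused C-terminally to the enzyme donor fragment; ligand-driven nuclear translocation restores β-gal by complementation. Compounds titrated up to 46 uM final, 2 h at 37 °C; luminescence read.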

Assay [7] deals with Mitogen-activated protein kinase 10 (Mus musculus) (UniProt Q61831). The assay can be described thus: JNK3 AlphaScreen Assay (AID 530; active = well fitted curve in either direction with a large enough effect, not every such curve was filed as active;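 also: kinase came from lysate of stimulated human HepG2 cells; signal reports phosphorylation of biotinylated GST-cJun 1-79 at Ser73 with 10 µM ATP; % is scaled to controls: 0 for no effect and ±100 for the full control effect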). The following applies: JNK3 lysate, c-Jun phosphorylation; series mostly up to 57.1 µM. The essentials: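 Inhibitors reduce antibody binding to phosphorylated biotin-cJun, lowering AlphaScreen luminescence. Lysates from HepG2 cells pre-activated by IL-1beta plus TNF-alpha supplied JNK3; compounds were titrated.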
A general note: In Alpha technology, singlet oxygen from a donor bead excites a nearby acceptor bead.

Assay [8] has as its target 3',5'-cyclic-AMP phosphodiesterase 4B (Homo sapiens) (UniProt Q07343). Description: qHTS Assay for Inhibitors of PDE-IV (AID 607; active = well fitted activation curve with a large enough effect in the main read-out, with a control signal flat, not every such curve was filed as active; also: % of control where 0% means no effect). The conditions noted are these: HEK293 ACTOne CNG channel cells, membrane potential fluorescence; series mostly up to 22.9 µM. The essentials: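 HEK293 ACTOne cells with CNG channel (1000/well), endogenous PDE4; membrane potential dye, compounds up to 22.9 uM final. Fluorescence Ex 535/Em 590; RO 20-1724 (100 uM final) as reference.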

The target in assay [9] is Cytochrome P450 3A4 (Homo sapiens) (UniProt P08684). The assay can be described thus: qHTS Assay for Inhibitors and Substrates of Cytochrome P450 3A4 (AID 884; active = well fitted curve in the direction sought with a large enough effect; an effect the other way counts as inactive or inconclusive; also: potency is read from the fitted curve at half-maximal effect; nearly all actives have a fitted effect of over 50% in size). The following applies: recombinant CYP3A4, Luciferin-PPXE luminescence; series mostly up to 57.1 µM. The essentials: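 20 nM human CYP3A4 with 25 uM Luciferin-PPXE (at KM) in 200 mM KPO4, preincubated 10 min with compound; NADPH regeneration started a 60 min RT reaction. Luciferin detected by luminescence, normalized to 57 uM ketoconazole as full inhibition.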

The target is the same in assay [10]. Description: qHTS Assay for Activators of Cytochrome P450 3A4 (AID 885; active = well fitted curve in the direction sought with a large enough effect; an effect the other way counts as inactive or inconclusive; also: nearly all actives have a fitted effect of over 65% in size). The conditions noted are these: recombinant CYP3A4, Luciferin-PPXE luminescence, 60 min; series mostly up to 57.1 µM. The essentials:
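Human CYP3A4 (20 nM) with Luciferin-PPXE at 25 uM (its KM) in 200 mM KPO4; 10 min compound preincubation, then NADPH regeneration and 60 min reaction at RT. Luciferin read by luminescence; normalized to 57 uM ketoconazole full inhibition.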
On the technique in general: qHTS replaces the single test concentration by a dilution series.

The nature of assay [11]: Confirmation and Secondary Assay for Modulators of Hemoglobin Beta Chain Splicing at IVS2 654 locus (AID 910; active = well fitted curve in the direction sought with a large enough effect; an effect the other way counts as inactive or inconclusive;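 also: per-well total GFP intensity by laser scanning cytometry after 2-day treatment; % of control where 0% means no effect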). The conditions noted are these: HeLa EGFP-654 splicing reporter, GFP fluorescence, 48 h; series mostly up to 38.3 µM. The essentials: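 HeLa cells stably carrying EGFP interrupted by mutant beta-globin IVS2-654 intron (CMV-driven) were treated with compound for 2 days at 37C; corrected splicing was scored as total peak GFP intensity per well (488 nm excitation, 500-520 nm emission).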

A short description of assay [12]: Confirmation and Secondary Assay for Modulators of Hemoglobin Beta Chain Splicing at IVS2 705 locus (AID 930; active = well fitted curve in the direction sought with a large enough effect; an effect the other way counts as inactive or inconclusive;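 also: HeLa cells stably expressing the EGFP-705 splicing reporter; % of control where 0% means no effect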). The conditions noted are these: HeLa EGFP-705 splicing reporter, GFP fluorescence, 48 h; series mostly up to 38.3 µM. The essentials: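 Restored EGFP fluorescence after 2-day compound exposure reports splicing correction in IVS2-705 EGFP reporter HeLa cells; positive control was 500 nM splice-blocking PNA oligo. Signal measured as well total peak GFP intensity (488 nm excitation).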

Assay [13] can be described thus: qHTS Assay for Lipid Storage Modulators (AID 1519). The following applies: Drosophila S3 cells, BODIPY lipid droplet/cell ratio, laser cytometry, cells loaded with oleic acid; for activity change, negative = inhibition: at 57.5 µM (top of the series). The essentials: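 Cells seeded at 5,000 per well were treated with compounds over a concentration series and loaded with oleic acid (400 uM, as added). Lipid droplet fluorescence (488 nm excitation, 500-530 nm channel) was read by laser-scanning cytometry and normalized to 20 uM Triacsin C.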

A short description of assay [14]: Primary qHTS for small molecule stabilizers of the endoplasmic reticulum resident proteome: Secreted ER Calcium Modulated Protein (SERCaMP) assay (AID 1508630; active = well fitted curve in the direction sought with a large enough effect; an effect the other way counts as inactive or inconclusive; also: % is scaled to controls: 0 for no effect and ±100 for the full control effect). The conditions noted are these: SH-SY5Y GLuc-SERCaMP (Gaussia luciferase released on ER calcium loss) secretion, thapsigargin, luminescence; series mostly up to 38.4 µM. The essentials: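 GLuc-SERCaMP-expressing SH-SY5Y cells, pretreated 16 h with compound, are challenged with thapsigargin to empty ER calcium stores; after 4 h, coelenterazine is added directly to the medium and luminescence is imaged.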

In assay [15] the target is Cytochrome P450 2C9 (Homo sapiens) (UniProt P11712). The assay can be described thus: qHTS Assay for Inhibitors and Substrates of Cytochrome P450 2C9 (AID 883; active = well fitted curve in the direction sought with a large enough effect; an effect the other way counts as inactive or inconclusive; also: potency is read from the fitted curve at half-maximal effect; nearly all actives have a fitted effect of over 60% in size). The following applies: recombinant CYP2C9, luciferin-H luminescence, 60 min; series mostly up to 57.1 µM. The essentials:
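Human CYP2C9 (10nM) hydroxylated Luciferin-H (100uM, at its KM) to luciferin in 25mM KPO4. Compound was preincubated 10 min at 37C, then NADPH regeneration started a 60 min reaction at 37C. Luminescence was read after detection reagent, normalized to 57uM sulphaphenazole.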

Setting [16] is: measured here: cell count channel max response.
The mark [17] stands for this setting: measured here: lipid channel max response.

Chain of 3',5'-cyclic-AMP phosphodiesterase 4B (Homo sapiens) (Q07343 whole entry, looked up): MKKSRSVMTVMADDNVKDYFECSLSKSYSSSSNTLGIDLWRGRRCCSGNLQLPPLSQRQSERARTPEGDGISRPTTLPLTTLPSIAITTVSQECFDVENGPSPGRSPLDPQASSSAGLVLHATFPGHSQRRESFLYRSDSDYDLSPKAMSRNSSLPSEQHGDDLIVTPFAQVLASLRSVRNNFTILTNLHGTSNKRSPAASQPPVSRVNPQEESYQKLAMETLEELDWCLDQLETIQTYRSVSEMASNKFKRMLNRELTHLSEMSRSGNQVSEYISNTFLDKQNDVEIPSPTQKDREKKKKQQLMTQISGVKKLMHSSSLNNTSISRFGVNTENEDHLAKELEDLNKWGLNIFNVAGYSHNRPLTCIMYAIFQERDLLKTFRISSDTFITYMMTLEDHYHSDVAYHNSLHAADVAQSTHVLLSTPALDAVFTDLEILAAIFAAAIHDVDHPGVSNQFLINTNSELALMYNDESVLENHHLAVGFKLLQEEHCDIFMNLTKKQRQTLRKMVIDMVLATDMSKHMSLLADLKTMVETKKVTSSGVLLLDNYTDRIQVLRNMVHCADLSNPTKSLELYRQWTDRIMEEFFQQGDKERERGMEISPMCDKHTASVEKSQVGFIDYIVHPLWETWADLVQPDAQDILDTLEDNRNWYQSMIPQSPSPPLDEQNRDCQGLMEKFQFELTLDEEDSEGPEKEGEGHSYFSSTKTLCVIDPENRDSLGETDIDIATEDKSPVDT
Chain of Lysosomal acid glucosylceramidase (Homo sapiens) (P04062 whole entry, looked up): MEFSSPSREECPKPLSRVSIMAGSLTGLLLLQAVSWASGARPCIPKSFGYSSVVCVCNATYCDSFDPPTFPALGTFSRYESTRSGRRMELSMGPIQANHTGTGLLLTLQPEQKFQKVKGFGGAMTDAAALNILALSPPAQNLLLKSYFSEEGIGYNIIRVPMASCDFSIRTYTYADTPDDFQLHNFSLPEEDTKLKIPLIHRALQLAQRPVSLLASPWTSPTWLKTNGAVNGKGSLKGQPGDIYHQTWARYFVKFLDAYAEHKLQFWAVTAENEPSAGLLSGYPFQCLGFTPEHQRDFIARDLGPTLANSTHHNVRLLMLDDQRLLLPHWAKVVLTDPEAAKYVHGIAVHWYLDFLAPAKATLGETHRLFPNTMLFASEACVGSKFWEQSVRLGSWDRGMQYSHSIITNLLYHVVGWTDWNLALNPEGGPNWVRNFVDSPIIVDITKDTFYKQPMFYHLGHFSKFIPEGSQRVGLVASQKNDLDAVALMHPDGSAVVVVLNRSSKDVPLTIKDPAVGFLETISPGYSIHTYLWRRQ
Chain of Cytochrome P450 1A2 (Homo sapiens) (P05177 whole entry, looked up): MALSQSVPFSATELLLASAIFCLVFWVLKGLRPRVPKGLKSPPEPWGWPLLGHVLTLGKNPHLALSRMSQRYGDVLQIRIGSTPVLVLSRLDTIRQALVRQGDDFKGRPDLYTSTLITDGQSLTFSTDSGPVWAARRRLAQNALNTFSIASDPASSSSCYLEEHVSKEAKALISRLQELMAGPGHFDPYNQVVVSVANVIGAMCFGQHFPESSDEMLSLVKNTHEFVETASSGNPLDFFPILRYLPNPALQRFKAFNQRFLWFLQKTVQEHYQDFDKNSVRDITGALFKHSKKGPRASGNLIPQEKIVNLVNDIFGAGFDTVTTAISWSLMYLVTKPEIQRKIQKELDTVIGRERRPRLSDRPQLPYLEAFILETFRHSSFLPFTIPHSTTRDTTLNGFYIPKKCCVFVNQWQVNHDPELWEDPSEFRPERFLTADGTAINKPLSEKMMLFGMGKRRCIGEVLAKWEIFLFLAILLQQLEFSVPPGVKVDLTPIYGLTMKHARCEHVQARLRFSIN
Chain of Cytochrome P450 3A4 (Homo sapiens) (P08684 whole entry, looked up): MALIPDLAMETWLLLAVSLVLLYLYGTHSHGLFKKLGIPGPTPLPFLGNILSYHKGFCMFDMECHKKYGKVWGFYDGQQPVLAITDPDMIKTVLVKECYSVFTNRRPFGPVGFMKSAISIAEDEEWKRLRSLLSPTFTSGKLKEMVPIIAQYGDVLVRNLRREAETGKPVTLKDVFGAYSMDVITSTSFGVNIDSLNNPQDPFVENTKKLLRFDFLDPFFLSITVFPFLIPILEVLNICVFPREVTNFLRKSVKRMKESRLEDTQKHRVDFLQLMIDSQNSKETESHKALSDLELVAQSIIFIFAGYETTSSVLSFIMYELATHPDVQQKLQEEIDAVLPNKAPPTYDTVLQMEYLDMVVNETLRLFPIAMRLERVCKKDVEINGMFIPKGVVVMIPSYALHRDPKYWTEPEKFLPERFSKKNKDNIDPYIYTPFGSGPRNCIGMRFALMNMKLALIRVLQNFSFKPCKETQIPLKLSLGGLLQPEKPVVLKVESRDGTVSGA
Chain of Glucocorticoid receptor (Homo sapiens) (P04150 whole entry, looked up, the tested form may be a part): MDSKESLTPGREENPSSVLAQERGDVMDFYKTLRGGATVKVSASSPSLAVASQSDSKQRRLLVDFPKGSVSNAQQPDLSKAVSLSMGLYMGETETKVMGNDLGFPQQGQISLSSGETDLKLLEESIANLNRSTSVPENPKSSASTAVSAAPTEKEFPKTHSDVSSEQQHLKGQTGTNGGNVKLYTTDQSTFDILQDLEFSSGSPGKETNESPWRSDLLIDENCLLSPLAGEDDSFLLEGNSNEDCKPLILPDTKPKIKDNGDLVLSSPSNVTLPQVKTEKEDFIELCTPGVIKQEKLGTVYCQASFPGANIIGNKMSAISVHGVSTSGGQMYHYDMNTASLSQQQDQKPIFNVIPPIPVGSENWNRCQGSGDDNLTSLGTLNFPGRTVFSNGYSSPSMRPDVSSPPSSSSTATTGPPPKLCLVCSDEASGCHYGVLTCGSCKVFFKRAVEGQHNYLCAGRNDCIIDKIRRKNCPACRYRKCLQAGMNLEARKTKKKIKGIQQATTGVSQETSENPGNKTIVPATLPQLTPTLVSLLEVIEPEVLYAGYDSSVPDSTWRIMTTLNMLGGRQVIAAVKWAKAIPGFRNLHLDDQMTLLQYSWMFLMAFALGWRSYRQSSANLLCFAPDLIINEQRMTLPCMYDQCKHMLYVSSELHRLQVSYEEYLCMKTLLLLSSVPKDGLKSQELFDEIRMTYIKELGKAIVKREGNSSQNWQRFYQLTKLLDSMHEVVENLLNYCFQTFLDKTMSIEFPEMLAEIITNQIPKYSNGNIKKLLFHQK
Chain of Cytochrome P450 2C9 (Homo sapiens) (P11712 whole entry, looked up): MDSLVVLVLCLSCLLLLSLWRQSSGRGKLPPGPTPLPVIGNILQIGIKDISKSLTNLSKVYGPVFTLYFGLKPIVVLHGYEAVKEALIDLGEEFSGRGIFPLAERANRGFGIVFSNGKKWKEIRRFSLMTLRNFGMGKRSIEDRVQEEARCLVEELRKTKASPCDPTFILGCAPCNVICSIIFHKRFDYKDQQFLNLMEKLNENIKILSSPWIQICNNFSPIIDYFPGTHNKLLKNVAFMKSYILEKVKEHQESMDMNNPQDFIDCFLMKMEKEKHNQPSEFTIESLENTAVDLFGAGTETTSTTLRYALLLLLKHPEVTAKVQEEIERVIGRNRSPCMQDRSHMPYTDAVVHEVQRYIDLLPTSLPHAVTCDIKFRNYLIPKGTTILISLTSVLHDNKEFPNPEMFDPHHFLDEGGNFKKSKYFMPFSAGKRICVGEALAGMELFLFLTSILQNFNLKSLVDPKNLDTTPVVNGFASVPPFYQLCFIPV

As for `Cc1cnc(CNc2ncnc3ccc(-c4cccc(C#N)c4)cc23)cn1`, the Potency in [1] is > 11.4 µM (inactive); in [3], 0.398 µM (active); in assay [5] it was > 46 µM (inactive); in [6], > 46 µM (inactive); in assay [9], 3.16 µM (active). Moreover, the activity change, negative = inhibition in assay [2] is -21.7% (inactive); in assay [13] it was 11.4% (inactive). Further, the activity, negative = inhibition in [4] is -7.7% (inactive). The Potency result in assay [7], in [8], in assay [10] and in [11] was “inactive” each time. Moreover, the outcome in [12] and in [14] was inactive. The max response in [13] (setting [16]) is -3.07%; in assay [13] (setting [17]) it was 8.37%.
Turning to `CN1CCC2(CC1)CCN(S(=O)(=O)c1ccccc1)CC2`, the results for the Potency in [1] and in assay [6] were > 11.4 µM (inactive) and > 46 µM (inactive), respectively. Further, the values for the activity change, negative = inhibition in assay [2] and in assay [13] were -4.78% (inactive) and -2.86% (inactive), respectively. The Potency result in [3], in [7] and in assay [8] was “inactive” each time. In addition, the activity, negative = inhibition in assay [4] was -1.02% (inactive). Moreover, the max response in [13] (setting [16]) was 8%; in [13] (setting [17]) it was 9.03%. Also, the result in [14] was inactive.
Take `COC(=O)N1CCC2(CC1)CN(c1ccncc1)C2`: the Potency was > 11.4 µM (inactive) in assay [1] and > 46 µM (inactive) in assay [6]. In addition, the activity change, negative = inhibition in assay [2] is 1.61% (inactive); in [13], 3.84% (inactive). For the same molecule, the Potency entry in assay [3], in assay [7] and in assay [8] was “inactive” in each case. Also, the activity, negative = inhibition in assay [4] is -7.68% (inactive). For the same molecule, the max response amounted to 7.79% in [13] (setting [16]) and 12.9% in [13] (setting [17]). The result in assay [14] was inactive.
With `CC(C)CN1CCC2(CC1)CCN(C(=O)c1cnccn1)CC2`, the Potency was > 11.4 µM (inactive) in assay [1] and > 46 µM (inactive) in [6]. In addition, the activity change, negative = inhibition was -3.54% (inactive) in [2] and -2.81% (inactive) in assay [13]. For the same molecule, the Potency entry in assay [3], in [7] and in assay [8] was “inactive” throughout. In addition, in assay [4], the activity, negative = inhibition was 3.68% (inactive). For the same molecule, the max response in assay [13] (setting [16]) is -8.95%; in assay [13] (setting [17]), -8.33%. Besides, the outcome in assay [14] was inactive.
With `O=S(=O)(c1ccccc1)N1CCC2(CCN(Cc3nccs3)CC2)CC1`, the Potency is > 11.4 µM (inactive) in [1] and > 46 µM (inactive) in [6]. Further, the activity change, negative = inhibition in assay [2] is 19.1% (inactive); in [13], 0.281% (inactive). The Potency entry in assay [3], in assay [7] and in assay [8] was “inactive” throughout. For the same molecule, the activity, negative = inhibition in [4] is -4.54% (inactive). Further, the values for the max response in assay [13] (setting [16]) and in assay [13] (setting [17]) were 4.88% and 7.01%, respectively. In addition, the outcome in assay [14] was inactive.
Take `O=C(c1ccco1)N1CCC2(CCN(Cc3ccncc3)CC2)CC1`: the Potency in assay [1] was > 11.4 µM (inactive); in assay [3] it was 20 µM (active); in assay [6], > 46 µM (inactive); in [15] it was 7.94 µM (active). Besides, the results for the activity change, negative = inhibition in assay [2] and in assay [13] were 1.28% (inactive) and 6.5% (inactive), respectively. The activity, negative = inhibition in [4] was -11.4% (inactive). The Potency result in assay [7], in assay [8] and in assay [10] was “inactive” each time. Further, the max response is 12.7% in assay [13] (setting [16]) and 20.5% in [13] (setting [17]). Further, the result in [14] was inactive.
As for `COCC(=O)N1CCC2(CCCN(Cc3ccccc3)C2)CC1`, the results for the Potency in [1] and in [6] were > 11.4 µM (inactive) and > 46 µM (inactive), respectively. Also, the activity change, negative = inhibition was -19.3% (inactive) in assay [2] and 2.23% (inactive) in assay [13]. Besides, the Potency result in [3], in [7] and in assay [8] was “inactive” throughout. For the same molecule, in assay [4], the activity, negative = inhibition is 0.327% (inactive). For the same molecule, the figures for the max response in assay [13] (setting [16]) and in assay [13] (setting [17]) were 22.3% and 27.9%, respectively. Moreover, the result in assay [14] was inactive.
